For 40 molecules, AC50 and outcome results are on record in PubChem BioAssay (EPA / NIEHS).

Inconclusive results are not listed. The source made the active and inactive calls. The calls were made as follows: active = hit-call score of the fitted dose curve at least 0.9, where 1 is the maximum; inconclusive = response in the unintended direction; inactive = score below 0.9.

Usually AC50 stands for the concentration giving half of the maximal activity seen.

Read-out in the test: xenobiotic metabolism (CYP1A1), CYP1A1 (gene 1543)
The test is described as follows: CLD_CYP1A1_24hr: CellzDirect (CLD) Gene Expression Assay for xenobiotic metabolism (CYP1A1) at 24 hours (AID 2283673). On the procedure:
CLD_24hr is a cell-based, multiplexed-readout assay that uses hepatocyte, a human liver primary cell, with measurements taken at 24 hours after chemical dosing in a 96-well plate.CLD_CYP1A1_24hr is one of 16 assay component(s) measured or calculated from the CLD_24hr assay. It is designed to make measurements of mRNA induction, a form of inducible reporter, as detected with chemiluminescence signals by Quantitative Nuclease Protection Assay (qNPA) technology.Data from the assay component CLD_CYP1A1_24hr was analyzed at the endpoint, CLD_CYP1A1_24hr, in the positive analysis fitting direction relative to DMSO as the negative control and baseline of activity. Using a type of inducible reporter, gain-of-signal activity can be used to understand changes in the reporter gene as they relate to the gene CYP1A1. Furthermore, this assay endpoint can be referred to as a primary readout. To generalize the intended target to other relatable targets, this assay endpoint is annotated to the cyp intended target family, where subfamily is xenobiotic metabolism.
Human hepatocyte cultures were treated daily for two consecutive days with fresh dosing solutions containing appropriate concentrations of the 320 ToxCast chemicals (chemical identities were blinded to CellzDirect and other ToxCast collaborators), vehicle control (0.2% DMSO), and positive control inducers as summarized in Table 1. Due to the large number of treatment groups and chemicals examined, the ToxCast chemicals were divided into two groups (spanning two independent cultures of hepatocytes from separate donor preparations (Hu778: ToxCast plates 1 and 2; Hu776: ToxCast plates 3 and 4). Each preparation of human hepatocyte cultures was treated with respective vehicle control, medium only control, set of six positive controls/reference chemicals for the five hepatic receptor pathways, and a subset of eight of the ToxCast chemicals (indoxacarb, pyrithiobac-sodium, norflurazon, cyhalofop-butyl, methomyl, thiram, acetochlor, and propiconazole). These replicate data, coupled with internal replicates designed within the blinded ToxCast chemical library, provided additional data to evaluate interindividual differences between hepatocyte preparations and their potential impact on chemical profiles.Cell morphology and integrity were evaluated using phase-contrast microscopy as an indicator of hepatocyte cell health (Tyson & Green, 1987). Cultures for each treatment group (i.e., media, vehicle [0.2% DMSO], positive control inducers [multiple concentrations], and the ToxCast chemicals [multiple concentrations]) were observed and cell morphology was assessed relative to vehicle control cultures at each harvest time point (0, 6, 24, or 48 h). […] Images were evaluated at the conclusion of the study to assess changes in cell integrity and account for the effects of chemical exposure on uncharacteristic changes in concentration-dependent gene expression profiles. The results from these determinations of apparent cytotoxicity were annotated (yes/no) alongside the corresponding qNPA data for reference.At the conclusion of each treatment period, hepatocyte cultures (96-well) were washed with 1 volume of HBSS, lysed by addition of 25 ul ArrayPlate lysis buffer (HTG, Tucson, AZ), and 70 ul/well of Denaturation Oil, denatured by incubation at 95C for 10 min, and frozen at approximately -70C until analysis by nuclease protection assay (qNPA) (Roberts et al., 2007). For qNPA analysis, cell lysates were thawed at 50C for approximately 30 min, qNPA probes were added, and samples were incubated at 95C for 10 min to begin the detection process by denaturing the target RNA, dissociating the duplexes and secondary structure hybridization. At the conclusion of the hybridization period, S1 nuclease reagent was added to each sample to digest all nonprotected nucleotides at 50C for 60-90 min. […]
Turning to `COP(=S)(OC)Oc1ccc([N+](=O)[O-])c(C)c1`, the concentration at half-maximal activity (AC50) is 3.97 µM (active). Same read-out and setting: to `CC(C)(C)C(=O)C(Oc1ccc(Cl)cc1)n1cncn1` (stereo not given) belongs 9.03 µM (active). Regarding `CCNP(=S)(OC)O/C(C)=C/C(=O)OC(C)C` (stereo not given), the half-maximal activity concentration (AC50) was 3.93 µM (active). `CN=C=S`: the outcome was inactive.

Turning to `Nc1cnn(-c2ccccc2)c(=O)c1Cl`, the result was inactive. In the case of `Cc1ccc(N=CN(C)C=Nc2ccc(C)cc2C)c(C)c1`, the AC50 is 1.9 µM (active).

For `O=c1n(Cl)c(=O)n(Cl)c(=O)n1Cl`, the AC50 was 3.97 µM (active).

As for `CC1(C)CCC(=Cc2ccc(Cl)cc2)C1(O)Cn1cncn1` (stereo not given), the concentration at half-maximal activity (AC50) is 4.02 µM (active). Consider `CCN(CC)c1nc(C)cc(OP(=S)(OC)OC)n1`, for which the half-maximal activity concentration (AC50) was 5.14 µM (active). On the same count and under the same terms, to `Clc1cccc(C(Cl)(Cl)Cl)n1` belongs 3.97 µM (active). Turning to `CNC(=O)N(C)c1nnc(C(C)(C)C)s1`, the outcome was inactive. As to `CCC(C)n1c(=O)[nH]c(C)c(Br)c1=O` (stereo not given), the concentration at half-maximal activity (AC50) is 5.45 µM (active). For the molecule `COc1cc(OC)nc(NC(=O)NS(=O)(=O)c2ncccc2OCC(F)(F)F)n1`, the molecule was called inactive.

In the case of `COC(=O)c1c(C(F)F)nc(C(F)(F)F)c(C2=NCCS2)c1CC(C)C`, the half-maximal activity concentration (AC50) is 36.1 µM (active). Still for that read-out and setting: to `CCOc1nc(F)cc2nc(S(=O)(=O)Nc3c(Cl)cccc3Cl)nn12` belongs 20 µM (active); to `CC1(C)C(C=C(Cl)Cl)C1C(=O)OC(C#N)c1cccc(Oc2ccccc2)c1` (stereo not given), 8.15 µM (active). Regarding `CCOc1cc(C(C)(C)C)ccc1C1COC(c2c(F)cccc2F)=N1` (stereo not given), the half-maximal activity concentration (AC50) was 20 µM (active).

Turning to `COP(=S)(OC)SCn1nnc2ccccc2c1=O`, the half-maximal activity concentration (AC50) is 3.65 µM (active). Regarding `CC1(C)CON(Cc2ccccc2Cl)C1=O`, the result was inactive.

`CC(C)N1C(=O)c2ccccc2NS1(=O)=O`: the call was inactive.

Regarding `N#Cc1c[nH]cc1-c1cccc2c1OC(F)(F)O2`, the AC50 is 3.64 µM (active). Turning to `CC1(C)C(C(=O)OC(C#N)c2cccc(Oc3ccccc3)c2)C1(C)C` (stereo not given), the molecule was classed as inactive. As to `OC(c1ccc(Cl)cc1)(c1ccc(Cl)cc1)C(Cl)(Cl)Cl`, the AC50 is 20 µM (active). `CSC(=O)c1c(C(F)F)nc(C(F)(F)F)c(C(=O)SC)c1CC(C)C`: the concentration at half-maximal activity (AC50) was 4.78 µM (active). `CCCCC(C#N)(Cn1cncn1)c1ccc(Cl)cc1` (stereo not given): the half-maximal activity concentration (AC50) is 35.3 µM (active). As for `CC(C)Oc1cccc(NC(=O)c2ccccc2C(F)(F)F)c1`, the AC50 is 20 µM (active). Still for that read-out and setting: to `COC(=O)NS(=O)(=O)c1ccc(N)cc1` belongs 0.00106 µM (active); to `CCOC(=O)C(C)OC(=O)c1cc(Oc2ccc(C(F)(F)F)cc2Cl)ccc1[N+](=O)[O-]` (stereo not given), 20 µM (active); to `COC(=O)NC(=S)Nc1ccccc1NC(=S)NC(=O)OC`, 15.1 µM (active).

Consider `COP(=O)(OC)O/C(C)=C/C(=O)N(C)C`, for which the molecule was classed as inactive. As to `Cc1nc(N(C)C)nc(OC(=O)N(C)C)c1C`, the half-maximal activity concentration (AC50) was 2.75 µM (active). The same measure, in the same setting: to `COc1ccc(-c2ccccc2)cc1NNC(=O)OC(C)C` belongs 14.1 µM (active); to `CCCN(CC)CC1COC2(CCC(C(C)(C)C)CC2)O1` (stereo not given), 0.376 µM (active). The same measure, in the same setting: then `CNC(=O)Oc1cccc2ccccc12`, with 8.24 µM (active). As to `CCOc1nc(C(Cl)(Cl)Cl)ns1`, the outcome was inactive.

Take `CCOP(=S)(OCC)Oc1nc(Cl)n(C(C)C)n1`: the AC50 is 2.18 µM (active). Consider `N#CN=C1SCCN1Cc1ccc(Cl)nc1`, for which the call was inactive.

Regarding `Cc1c(COC(=O)[C@@H]2[C@H](/C=C(\Cl)C(F)(F)F)C2(C)C)cccc1-c1ccccc1`, the half-maximal activity concentration (AC50) is 31.6 µM (active). On the same count and under the same terms, then `CCCCC(O)(Cn1cncn1)c1ccc(Cl)cc1Cl` (stereo not given), with 4.35 µM (active). For `CC(C)=CC1C(C(=O)OCc2coc(Cc3ccccc3)c2)C1(C)C` (stereo not given), the outcome was inactive.
